Results reported in the supplement of paper PMC13380429.

How the values were obtained:
[1] = system: Vero E6 infected with SARS-CoV-2; experiment: morphology score (similarity to uninfected cells); higher = more like uninfected cells; conditions: 24 h
[2] = system: Vero E6 infected with SARS-CoV-2; experiment: SARS-CoV-2 infection rate relative to infected DMSO; higher = more infection, active = 60 or less; conditions: 24 h

| SMILES | morphology score [1] | SARS-CoV-2 infection rate [2] |
| --- | --- | --- |
| CC(CN(C)C)C(C)(O)Cc1ccc(Cl)cc1 (stereo not drawn) [clobutinol] (10 µM) | 0.00198 | 109% (inactive) |
| Cc1cc(/C=C/C#N)cc(C)c1Nc1ccnc(Nc2ccc(C#N)cc2)n1 [rilpivirine] (0.833333 µM) | 0.136 | 111% (inactive) |
| Oc1c(I)cc(I)c2cccnc12 [iodoquinol] (0.833333 µM) | 0.155 | 99.5% (inactive) |
| CN1CCN(Cc2ccc(Nc3ncc(Cl)c(Nc4ccccc4S(=O)(=O)N(C)C)n3)cc2)CC1 (10 µM) | -0.145 | 120% (inactive) |
